The values below come from PubChem BioAssay AID1259240 (Keith Lab, Institute of Cancer Science, University of …, 2017).

The source made the active and inactive calls. No stated cut-off is given here; in the data, active means fold change mostly below about -2 (no sharp cut-off); inactive means mostly above about -1.8.

The experiment in a line: TERT promoter activity modulators, primary screen, cell-based, luciferase reporter, human (AID 1259240). The following applies: A2780 TERT promoter luciferase reporter, 16 h; at 20 µM, fold versus average of vehicle-only wells.
Take `CN1CCc2c(sc3c2C(=O)NC(c2cccc(Cl)c2Cl)N3)C1` (stereo not given): the fold change is -1.43 (inactive).
With `O=C(c1ccc(CSCc2ccccc2F)o1)N1CCN(c2ccc(N3CCOCC3)nn2)CC1`, the fold change was 1.7 (inactive).
On the same count and under the same terms, in the case of `COc1nc(NC(C)(C)C)nc(Oc2ccc(=O)[nH]n2)n1` it was 2 (active); in that of `Cc1c(Cl)cccc1NS(=O)(=O)c1cccc2cccnc12`, -1.05 (inactive).
Still for that read-out and setting: in the case of `COc1ccc(NC(=O)CN2N=NC3C(=O)N(c4ccc(Cl)cc4)C(=O)C32)c(OC)c1` (stereo not given) it was -1.12 (inactive); in that of `CC(=O)c1ccc2c(c1)c1ccccc1n2C`, -3.04 (active); in that of `O=C(NC1CCCC1)c1ccc2nc(N3CCOCC3)sc2c1`, -1.15 (inactive).
On the same count and under the same terms, in the case of `CN1CCN(C(=O)C2CCN(c3ccc(N4CCOCC4)nn3)CC2)CC1` it was -1.4 (inactive); in that of `COc1nnc(-c2ccc(N3CCCCC3)c(N)c2)c2ccccc12`, -1.98 (inactive).
With `Cc1ccc(-c2noc(-c3ccccc3Cl)n2)cc1`, the fold change is -93.3 (active).
For the molecule `COc1ccc2cc3c(N)nn(C(=O)CCS(=O)(=O)c4ccccc4)c3nc2c1`, the fold change was -1.33 (inactive).
On the same count and under the same terms, for `CCSC1=NSC2=NC(=O)/C(=C\c3coc4ccccc4c3=O)C(=N)N12` the value was 1.16 (inactive).
In the case of `Cc1cc2[nH]c(=O)c(CCO)c(C)n2n1`, the molecule was called inactive.
Turning to `O=C(O)CCC(=O)N1CCc2cc(S(=O)(=O)N3CCc4ccccc4C3)ccc21`, the fold change was 1.93 (inactive).
The same measure, in the same setting: in the case of `CCc1ccc(C2C3=C(CC(C)(C)CC3=O)NC3=C2C(=O)c2ccccc23)cc1` (stereo not given) it was -2.26 (active); in that of `CCOC(=O)N1CCC(Nc2c(N(CC)CC)c(=O)c2=O)CC1`, 1.22 (inactive).
As to `CCOC(=O)Cn1c(=O)oc2cc(S(=O)(=O)NCc3ccccn3)ccc21`, the fold change is 1.36 (inactive).
With `COc1ccc(-n2c(-c3ccco3)nc3c(cnn3-c3ccc(Cl)cc3)c2=O)cc1`, the fold change is -1.39 (inactive).
The same measure, in the same setting: in the case of `S=c1nc(-c2ccccc2)n(CCCn2ccnc2)c2c1CCCC2` it was 1.02 (inactive); in that of `COc1ccc(OC(C)c2nc(-c3ccc(C)cc3)no2)cc1` (stereo not given), -1.29 (inactive).
Same read-out and setting: in the case of `CCC(CO)NS(=O)(=O)c1ccc(OC)c(-c2nnc3c4ccccc4c(C)nn23)c1` (stereo not given) it was -1.69 (inactive).
Take `CN1CCN(CCCNC(=O)Cn2ncc3c4ccccc4n(C)c3c2=O)CC1`: the fold change was -1.07 (inactive).
Same read-out and setting: in the case of `CCNc1nc(C(=O)O)nc(N2CCOCC2)n1` it was -1.25 (inactive).
On the same count and under the same terms, in the case of `CC1=CSC2=NC(=O)/C(=C\c3coc4ccccc4c3=O)C(=N)N12` it was -1.1 (inactive).
With `CC1(C)NC(=O)N(CC(O)COc2ccccc2)C1=O` (stereo not given), the fold change was -1.3 (inactive).
On the same count and under the same terms, in the case of `CN1C(=O)C(O)(CC(=O)c2ccccc2O)c2cc(Br)ccc21` (stereo not given) it was 1.07 (inactive); in that of `CC1CC(C)CN(C(=O)Cn2c(=O)oc3cc(S(=O)(=O)NC4CCCC4)ccc32)C1` (stereo not given), 1.02 (inactive).
For `O=C(Cn1c(=O)c(C(F)(F)F)nc2ccccc21)N1CCCC1`, the fold change is -1.02 (inactive).
For the molecule `COc1ccc(S(=O)(=O)NC(C)(C)C)cc1-c1nnc2c3ccccc3c(C)nn12`, the fold change was -1.62 (inactive).
For the molecule `CCOc1nc(-c2ccncc2)nc2ccccc12`, the fold change is -4.22 (active).
Still for that read-out and setting: in the case of `O=C1c2ccccc2C(=O)N1CCC1=NCCc2ccccc21` it was -1.59 (inactive); in that of `CN1CCc2nc3sc(C(=O)Nc4ccc(F)cc4)c(N)c3cc2C1`, -1.42 (inactive).
The same measure, in the same setting: for `O=C(Nc1cccc(C(F)(F)F)c1)Nc1ccc2snnc2c1` the value was -1.55 (inactive); for `COc1cc(NC(=O)Nc2ccc3snnc3c2)cc(OC)c1OC`, -1.49 (inactive); for `Cn1c(=O)c(=O)n(C)c2cc(S(=O)(=O)N3CCCC3C(=O)Nc3nccs3)ccc21` (stereo not given), 1.15 (inactive).
On the same count and under the same terms, in the case of `CCCCCn1c(=O)[nH]c2c(c1=O)CCC2` it was -1.18 (inactive); in that of `CCOC(=O)C1=C(CS(=O)(=O)c2ccc(C)c(C)c2)NC(=O)NC1c1ccc(O)c(OC)c1` (stereo not given), 1.22 (inactive).
On to `CCOC(=O)c1ccc(N2C(=O)c3n[nH]c(-c4ccco4)c3C2c2ccc(C)cc2)cc1` (stereo not given), for which the fold change is -2.14 (active).
On to `O=C(NC1CCCCC1)C1CCCN(S(=O)(=O)c2cnc[nH]2)C1` (stereo not given), for which the fold change is -1.72 (inactive).
On the same count and under the same terms, in the case of `COc1cc2[nH]c(C)cc(=O)c2cc1OC` it was 1.12 (inactive).
